Measurements as given in the supplement of paper PMC6555819.

Tests used:
Experiment in all cases: PBM binding z-score (relative to random genomic background probes); higher = stronger binding; sequences stand for … in GC…GCGATTGACAGCGTAGAATGAAGG
[1] = test system: FXR:RXRa (NR concentration 270 nM, RXRa partner concentration 90 nM)
Outline: (§1)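 Scanned fluorescence from custom Agilent 4×180K protein-binding microarrays was regression-normalized. Binding z-scores use random background probes as reference. Ligand-free nuclear receptor dimers were incubated on the arrays for 1 h and detected with antibodies against each partner (one per run).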

[2] = test system: LXRa:RXRa (NR concentration 270 nM, RXRa partner concentration 90 nM)
Outline: as §1

[3] = test system: LXRa homodimer (NR concentration 270 nM)
Outline: as §1

[4] = test system: LXRb:RXRa (NR concentration 270 nM, RXRa partner concentration 90 nM)
Outline: as §1

[5] = test system: LXRb homodimer (NR concentration 270 nM)
Outline: as §1

[6] = test system: PPARa:RXRa (NR concentration 270 nM, RXRa partner concentration 90 nM)
Outline: as §1

[7] = test system: PPARg:RXRa (NR concentration 180 nM, RXRa partner concentration 90 nM)
Outline: as §1

[8] = test system: PPARg:RXRa 270nM:90nM, anti-RXR (NR concentration 270 nM, RXRa partner concentration 90 nM)
Outline: as §1

[9] = test system: PPARg:RXRa 30nM:10nM, anti-RXR (NR concentration 30 nM, RXRa partner concentration 10 nM)
Outline: as §1

[10] = test system: PPARg:RXRa 90nM:30nM, anti-RXR (NR concentration 90 nM, RXRa partner concentration 30 nM)
Outline: as §1

[11] = test system: PPARg:RXRa DBDmut IVT, anti-RXR (DBD mutation: RXRa K156A/R161A, NR concentration 270 nM, RXRa partner concentration 90 nM)
Outline: as §1

[12] = test system: PPARg:RXRa IVT, anti-PPARg (NR concentration 270 nM, RXRa partner concentration 90 nM)
Outline: as §1

[13] = test system: PPARg DBDmut:RXRa IVT, anti-PPARg (DBD mutation: PPARg1 K132A/R137A, NR concentration 270 nM, RXRa partner concentration 90 nM)
Outline: as §1

[14] = test system: PPARg DBDmut IVT, anti-PPARg (DBD mutation: PPARg1 K132A/R137A, NR concentration 270 nM)
Outline: as §1

[15] = test system: PPARg homodimer (NR concentration 180 nM)
Outline: as §1

[16] = test system: PXR:RXRa (NR concentration 270 nM, RXRa partner concentration 90 nM)
Outline: as §1

[17] = test system: PXR homodimer (NR concentration 270 nM)
Outline: as §1

[18] = test system: RARa:RXR (NR concentration 270 nM, RXRa partner concentration 90 nM)
Outline: as §1

[19] = test system: RARa homodimer (NR concentration 270 nM)
Outline: as §1

[20] = test system: RARb:RXRa (NR concentration 270 nM, RXRa partner concentration 90 nM)
Outline: as §1

| Sequence | PBM binding z-score [1] | PBM binding z-score [2] | PBM binding z-score [3] | PBM binding z-score [4] | PBM binding z-score [5] | PBM binding z-score [6] | PBM binding z-score [7] | PBM binding z-score [8] | PBM binding z-score [9] | PBM binding z-score [10] | PBM binding z-score [11] | PBM binding z-score [12] | PBM binding z-score [13] | PBM binding z-score [14] | PBM binding z-score [15] | PBM binding z-score [16] | PBM binding z-score [17] | PBM binding z-score [18] | PBM binding z-score [19] | PBM binding z-score [20] |
| --- | --- | --- | --- | --- | --- | --- | --- | --- | --- | --- | --- | --- | --- | --- | --- | --- | --- | --- | --- | --- |
| TTTAGCAGGCCAGAGGGTCACTCAAGAGGTACGG | 0.67 | 0.761 | -0.56 | 1.09 | -0.78 | 2.32 | 2.08 | 2.99 | 1.1 | 2.42 | -0.256 | 1.03 | -0.784 | -1.27 | 0.57 | 1.55 | -0.341 | 2.18 | -0.62 | 2.05 |
| CGTCCAAGGTCAAAGGTCAGTGGAGAGATGACGG | 8.17 | 6.91 | 3.66 | 6.84 | 2.07 | 7.16 | 10.7 | 9.05 | 8.08 | 9.59 | 3.88 | 5.79 | 1.38 | 0.543 | 4.78 | 7.21 | 1.94 | 8.88 | 2.17 | 6.16 |
| TCTTGTACATCAAAGGTTAAGAAAGCCGAAGCCT | 1.52 | 2.15 | 0.446 | 2 | 0.657 | 2.92 | 2.52 | 4.42 | 3.95 | 4.35 | 1.6 | 1.77 | 1.53 | 0.483 | 1.01 | 1.73 | 0.178 | 2.66 | 0.601 | 2.15 |
| ATCTCTAGGTAACTAAGTTCAGTGAATGCCGAAC | 0.51 | 0.962 | 1.22 | 1.02 | 0.792 | 1.32 | 0.573 | 0.892 | 0.181 | 0.816 | 2.67 | 2.89 | 1.24 | 1.19 | 1.29 | 2.49 | 2.44 | 1.25 | 0.922 | 1.37 |
| CCAGACAGGTGTGAAGGTAACTCAGCCTCGATTA | -0.289 | -0.378 | 0.0718 | -0.315 | -0.724 | -0.298 | 0.084 | -0.131 | -0.615 | -0.443 | -0.0821 | -0.409 | -1.46 | -0.767 | 0.376 | -0.386 | 0.146 | -0.273 | 0.322 | -0.103 |
| TATACAGGGTCAAAGGACAGAGTACGAATGTCGA | 7.39 | 6.09 | 2.79 | 4.85 | 2.96 | 6.24 | 7.83 | 6.55 | 4.83 | 5.84 | 2.27 | 4.9 | 3.23 | 2.81 | 2.18 | 3.68 | 1.01 | 4.56 | 1.66 | 4.55 |
| CAAACTAGGTGAAAGGTCAAAGTCGAGCCAACCA | 6.87 | 6.26 | 4.36 | 6.08 | 2.26 | 7.39 | 14.1 | 11.5 | 15.3 | 14.2 | 8.64 | 9.19 | 5.27 | 2.48 | 8.98 | 6.14 | 1.76 | 8 | 3.76 | 5.05 |
| TCATATAGGTAAAAGGTGAAAGTAGGTGTGGTAA | 2.28 | 2.13 | 0.449 | 2.3 | 0.226 | 5.4 | 9.14 | 8.72 | 8.11 | 9.43 | 5.54 | 5.11 | 1.51 | 2.06 | 2.38 | 2.11 | 0.728 | 3.45 | 2.24 | 2.06 |
| AGTCAAAGTTCAGGACGAGGTAAGGTAAAGCACG | 4.31 | 3.87 | 1.46 | 1.95 | 0.293 | 3.46 | 4.39 | 5.12 | 2.13 | 4.27 | -0.019 | 1.69 | 0.348 | -0.0383 | 2.01 | 2.5 | 1.18 | 2.42 | 1.06 | 4.4 |
| GCTAGTTGGTTAGTAAAAGGTCACACACCGGTCG | 2.97 | 4.33 | 4.85 | 4.1 | 1.08 | 4.6 | 2.08 | 3.55 | 1.87 | 3.47 | 0.595 | 2.29 | 0.167 | 0.647 | 4.26 | 5.09 | 1.29 | 6.05 | 3.17 | 3.99 |
| AGAATGAGGTTGAGATCAGGGAAACAGAATACAT | 0.277 | 0.207 | -0.104 | 0.224 | -0.585 | 0.66 | 0.524 | 0.227 | 0.329 | 0.246 | -0.749 | -0.0669 | 0.897 | 0.0775 | 0.146 | 0.154 | 0.387 | 0.681 | 0.16 | 0.263 |
| TAGCCTAGGTCAGCTCGGGCCAGTATACGCTATA | 2.43 | 1.05 | -0.68 | 0.599 | -1.22 | 1.66 | 0.605 | 0.958 | -0.317 | 0.418 | 1.01 | 1.73 | -1.19 | -1.03 | 0.105 | 1.77 | -0.949 | 1.39 | -0.994 | 3.65 |
| CCTGCTAGGTCAATGGTAAGCTAAAGCAGCTCGC | 2.96 | 2.11 | -0.107 | 1.19 | -0.205 | 2.84 | 2.52 | 2.98 | 0.395 | 2.09 | 4.33 | 3.43 | -1.49 | -0.489 | 1.05 | 0.564 | -0.596 | 1.5 | -0.463 | 3.79 |
| AGAATGAGGTTATCAAAGATCAGGGAAACGCTTG | 1.6 | 5.08 | -0.032 | 2.44 | -0.277 | 3.13 | 1.78 | 1.69 | 0.863 | 1.53 | 2.98 | 2.51 | 1.56 | 0.266 | 0.544 | 1.25 | 0.0151 | 1.6 | 0.154 | 1.33 |
